# Records with an inconclusive call do not appear. Activity calls are given as the source filed them. The call rests on the fitted dose curve; in most records, active means well fitted inhibition curve with a large enough effect; inconclusive means small, poorly fitted or top-dose-only effect; inactive means flat fitted curve, though single readings scatter.
# Target: RecQ-like DNA helicase BLM (Homo sapiens) (UniProt P54132)
# Assay: qHTS for Inhibitors of Bloom's syndrome helicase (BLM): Helicase ATPase Orthogonal Confirmatory Assay for SAR
# Description: Human RecQ DNA helicases participate in maintenance of genome stability and DNA repair. While other types of helicases have been explored as targets for drug development, members of the RecQ family have remained less well characterized. Mutations of the Bloom helicase gene have been associated with the rare human genetic disease called Bloom syndrome. […] Moreover, identified inhibitors can be used in cells and animal models to examine the consequences of inhibition on the survival of cancer cells where it has been shown that BLM plays an important role.
# A fluorescence-based, biochemical assay in 1536 well format was developed to evaluate inhibition of BLM DNA unwinding activity. This assay was used to screen the MLPCN library. […] This luminescence assay employs a purified BLM enzyme and a single stranded BLM oligo substrate ([…]). For this assay increase in luminescence signal is greater than or equal to 700 RLU. […]
# Three microliter of reaction buffer (25mM Tris-HCl pH 8.0, 50mM NaCl, 2mM MgCl2, 1mM DTT, and 0.01% Tween- 20, and 2nM BLM enzyme) was dispensed into a 1536-well assay plates (Greiner, solid white medium-binding) via Aurora Discovery BioRAPTR Flying Reagent Dispenser (FRD). […] After 30 min at room temperature, the luminescence signal was detected using the ViewLux CCD imager. […]
# Sequence of RecQ-like DNA helicase BLM (Homo sapiens) (P54132 whole entry, looked up): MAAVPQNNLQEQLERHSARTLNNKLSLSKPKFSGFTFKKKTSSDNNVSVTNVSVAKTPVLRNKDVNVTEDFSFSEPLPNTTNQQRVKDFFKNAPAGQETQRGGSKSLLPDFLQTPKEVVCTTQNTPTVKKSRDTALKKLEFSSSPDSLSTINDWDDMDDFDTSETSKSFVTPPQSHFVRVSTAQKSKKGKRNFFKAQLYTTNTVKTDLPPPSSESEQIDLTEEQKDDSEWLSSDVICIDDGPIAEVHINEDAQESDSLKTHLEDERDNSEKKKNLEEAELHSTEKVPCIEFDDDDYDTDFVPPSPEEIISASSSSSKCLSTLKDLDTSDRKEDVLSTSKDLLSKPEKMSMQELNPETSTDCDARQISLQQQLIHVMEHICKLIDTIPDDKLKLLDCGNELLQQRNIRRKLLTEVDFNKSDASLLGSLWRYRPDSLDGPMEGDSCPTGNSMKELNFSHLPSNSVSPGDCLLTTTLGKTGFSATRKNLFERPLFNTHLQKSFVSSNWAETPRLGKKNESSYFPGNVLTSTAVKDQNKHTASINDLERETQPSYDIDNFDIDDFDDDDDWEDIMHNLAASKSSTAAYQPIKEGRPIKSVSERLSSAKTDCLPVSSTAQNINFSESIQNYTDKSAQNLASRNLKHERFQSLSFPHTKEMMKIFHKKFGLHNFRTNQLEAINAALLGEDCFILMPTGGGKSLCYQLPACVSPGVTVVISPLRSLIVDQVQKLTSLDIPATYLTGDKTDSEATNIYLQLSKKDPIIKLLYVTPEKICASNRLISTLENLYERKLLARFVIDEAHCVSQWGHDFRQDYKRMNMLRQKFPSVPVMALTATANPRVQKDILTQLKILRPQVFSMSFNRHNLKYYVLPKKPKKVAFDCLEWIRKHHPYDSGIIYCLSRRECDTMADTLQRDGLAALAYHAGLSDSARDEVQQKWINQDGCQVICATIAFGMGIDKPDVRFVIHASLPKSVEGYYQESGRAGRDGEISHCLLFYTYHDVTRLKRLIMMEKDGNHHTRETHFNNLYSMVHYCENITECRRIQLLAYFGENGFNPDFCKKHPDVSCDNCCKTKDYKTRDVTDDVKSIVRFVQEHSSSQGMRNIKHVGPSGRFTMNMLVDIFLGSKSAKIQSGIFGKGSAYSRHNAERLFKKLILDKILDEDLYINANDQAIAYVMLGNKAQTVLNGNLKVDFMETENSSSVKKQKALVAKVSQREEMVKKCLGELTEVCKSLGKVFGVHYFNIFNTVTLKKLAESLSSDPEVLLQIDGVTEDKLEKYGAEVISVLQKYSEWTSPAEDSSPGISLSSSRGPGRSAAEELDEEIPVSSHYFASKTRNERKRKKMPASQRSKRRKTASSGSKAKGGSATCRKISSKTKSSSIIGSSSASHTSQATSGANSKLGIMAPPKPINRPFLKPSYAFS
smiles,measurement,value
N#Cc1ccc(NC(=O)Nc2nnc(-c3ccncc3)s2)cc1C(F)(F)F,outcome,inactive

# Source: PubChem BioAssay AID720549 (National Center for Advancing Translational Sciences (NCATS), 2013)
